Reference: the supplement of paper PMC10338343
± gives the standard deviation. Over roughly 8,200 sequences, “pre-steady-state target cleavage rate” has its median near 0.024; the highest 2% begin near 1.3. The sample holds the highest values, similar sequences and a random draw of the others, so the mix is not that of the screen.

Test system: MIWI (PIWIL1) piRISC loaded with L1MC piRNA (30 nt)
Assay: pre-steady-state target cleavage rate (min^-1); MIWI and MILI are mouse PIWI proteins and EfPiwi is from a freshwater sponge; tags in brackets are library labels; higher = faster piRNA-guided slicing of the target
Details: guide: L1MC piRNA 5'p-UAACUAAAUACUAUGCAAGCUGUAGGUCCU
Outline: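 The pre-steady-state cleavage rate was derived from a burst-and-steady-state fit of Cleave-'n-Seq data. For these assays, 1 nM active affinity-purified piRISC loaded with a single synthetic guide was mixed with […] a transcribed, DNA-blocked target RNA library in HEPES–potassium acetate buffer at 33 °C, with or without 500 nM GTSF1 partner protein, for 0–8 or 0–960 min. Sequencing counts of uncleaved targets were normalised to depth and to weakly complementary targets, and k3 was capped at 0.0001 min^-1 after three trials were pooled.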

[1] = auxiliary factor: 500 nM mouse GTSF1
[2] = auxiliary factor: none (no GTSF1)
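Further: 1 nM active piRISC with 0.1 nM target library at 33 °C single turnover.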

## AGGUCCUACAGCUUGCAUAGUAUUUAGAAA
[1]
  pre-steady-state target cleavage rate: 0.285 ± 0.045
[2]
  pre-steady-state target cleavage rate: 0.0132 ± 0.0048

## UCGACCUACAGCUUGCAUAGUAAUUAGUUA
[1]
  pre-steady-state target cleavage rate: 1.08 ± 0.049
[2]
  pre-steady-state target cleavage rate: 0.0469 ± 0.012

## AGGACCAACAGCUUGGAUAGUAUUUAGUUA
[1]
  pre-steady-state target cleavage rate: 1.41 ± 0.059
[2]
  pre-steady-state target cleavage rate: 0.0681 ± 0.01

## UCCUGGUACAGGUUGCAUAGUAUUUACUUA
[1]
  pre-steady-state target cleavage rate: 0.125 ± 0.035
[2]
  pre-steady-state target cleavage rate: 0.00733 ± 0.003

## UCGACCUACAGCUUGGAUAGUAUUUAGUUA
[1]
  pre-steady-state target cleavage rate: 1.72 ± 0.055
[2]
  pre-steady-state target cleavage rate: 0.0599 ± 0.01

## AGCACCUACAGCAUGCAUAGUAUUUAGUUA
[1]
  pre-steady-state target cleavage rate: 1.02 ± 0.13
[2]
  pre-steady-state target cleavage rate: 0.0663 ± 0.022

## UCGACGAACAGCUUGCAUAGUAUUUAGUUA
[1]
  pre-steady-state target cleavage rate: 1.38 ± 0.049
[2]
  pre-steady-state target cleavage rate: 0.0836 ± 0.015

## UCCUGGAACAGCUUGCUUAGUAUUUAGUUA
[1]
  pre-steady-state target cleavage rate: 1.14 ± 0.053
[2]
  pre-steady-state target cleavage rate: 0.0404 ± 0.0098

## UCCUCCUACAGCUUGCAUAGUUAAUAGAAA
[1]
  pre-steady-state target cleavage rate: 0.0486 ± 0.014

## UCCACCUACUGCUUGCAUAGUAUUUAGUUA
[1]
  pre-steady-state target cleavage rate: 0.697 ± 0.027
[2]
  pre-steady-state target cleavage rate: 0.0467 ± 0.0067

## AGGACCUACUGCUUGCAUAGUAUUUAGUAA
[1]
  pre-steady-state target cleavage rate: 0.861 ± 0.077
[2]
  pre-steady-state target cleavage rate: 0.0651 ± 0.012

## UGGACCAACAGCUUGCAUAGUAUUUAGAUA
[1]
  pre-steady-state target cleavage rate: 0.428 ± 0.022
[2]
  pre-steady-state target cleavage rate: 0.0582 ± 0.014

## UCCUGGAUCAGCUUGCAUAGUAUUAAGAUA
[1]
  pre-steady-state target cleavage rate: 0.265 ± 0.05
[2]
  pre-steady-state target cleavage rate: 0.00645 ± 0.0033

## UGGACCAACAGCUUCCAUAGUAUUUAGUUA
[1]
  pre-steady-state target cleavage rate: 0.0364 ± 0.0068
[2]
  pre-steady-state target cleavage rate: 0.00383 ± 0.0016

## UCCUGCUACAGCUUGCAUAGUAUUUAGUUA [g2:g25:cont:t1A]
[1]
  pre-steady-state target cleavage rate: 0.864 ± 0.042
[2]
  pre-steady-state target cleavage rate: 0.0585 ± 0.01

## UCCUGGAUGUGCUUGCAAAGUAUUUUGUUA
[1]
  pre-steady-state target cleavage rate: 0.0495 ± 0.008
[2]
  pre-steady-state target cleavage rate: 0.0109 ± 0.0032

## UCCUGGAUGUGCAUGCAUAGUAUUUAGUUA
[1]
  pre-steady-state target cleavage rate: 0.13 ± 0.014
[2]
  pre-steady-state target cleavage rate: 0.00793 ± 0.0025

## AGGACCACAGCUUGCAUAGUAUUUAGUUA
[1]
  pre-steady-state target cleavage rate: 1.29 ± 0.066
[2]
  pre-steady-state target cleavage rate: 0.0967 ± 0.019

## UGGACCUACAGCUGCAUAGUAUUUAGUUA
[1]
  pre-steady-state target cleavage rate: 1.37 ± 0.11
[2]
  pre-steady-state target cleavage rate: 0.00982 ± 0.0031

## AGGACCUACAGCAUUGCAUAGUAUUUAGUUA
[1]
  pre-steady-state target cleavage rate: 1.28 ± 0.12
[2]
  pre-steady-state target cleavage rate: 0.0689 ± 0.014

## UCGACCUUCAGCUUGCAUAGUAUUUAGUAA
[1]
  pre-steady-state target cleavage rate: 1.05 ± 0.065
[2]
  pre-steady-state target cleavage rate: 0.043 ± 0.011

## UCCUGGAACAGCUUCAUAGUAUUUAGUUA
[1]
  pre-steady-state target cleavage rate: 0.95 ± 0.051
[2]
  pre-steady-state target cleavage rate: 0.00772 ± 0.0027

## UCCUGGAUGAGCUUGCAUAGUAUUAAGUAA
[1]
  pre-steady-state target cleavage rate: 0.197 ± 0.036
[2]
  pre-steady-state target cleavage rate: 0.0178 ± 0.0055

## AGGACCUACAGUUGCAUAGUAUUUAGUUA
[1]
  pre-steady-state target cleavage rate: 0.988 ± 0.07
[2]
  pre-steady-state target cleavage rate: 0.0102 ± 0.0034

## UGGACCUACAGCUUGCAUAGUAUUAAGUAA
[1]
  pre-steady-state target cleavage rate: 0.335 ± 0.037
[2]
  pre-steady-state target cleavage rate: 0.0164 ± 0.0052

## AGGACCAACAGCUAGCAUAGUAUUUAGUUA
[1]
  pre-steady-state target cleavage rate: 1.08 ± 0.052
[2]
  pre-steady-state target cleavage rate: 0.038 ± 0.01

## UGGACCUACAGCUUGAAUAGUAUUUAGUUA
[1]
  pre-steady-state target cleavage rate: 1.63 ± 0.08
[2]
  pre-steady-state target cleavage rate: 0.0423 ± 0.0078

## UGGACCUACAGCAUUGCAUAGUAUUUAGUUA
[1]
  pre-steady-state target cleavage rate: 1.27 ± 0.11
[2]
  pre-steady-state target cleavage rate: 0.0665 ± 0.014

## UCCUGGAUGAGCUUGCAUAGUAUUCUAGUUA
[1]
  pre-steady-state target cleavage rate: 0.28 ± 0.036
[2]
  pre-steady-state target cleavage rate: 0.0103 ± 0.0031

## UCCUGCUUCAGCUUGGAUAGUAUUUAGUUA
[1]
  pre-steady-state target cleavage rate: 1.18 ± 0.078
[2]
  pre-steady-state target cleavage rate: 0.049 ± 0.0081

## UCGACCUACAGCUUGCUUAGUAUUUUCAAA
[1]
  pre-steady-state target cleavage rate: 0.329 ± 0.048

## UGGACCCACAGCUUGCAUAGUAUUUAGUUA
[1]
  pre-steady-state target cleavage rate: 1.43 ± 0.091
[2]
  pre-steady-state target cleavage rate: 0.0699 ± 0.011

## UCCUGGAUGAGCUUGCAUAGUUUUUUGUUA
[1]
  pre-steady-state target cleavage rate: 0.0806 ± 0.014
[2]
  pre-steady-state target cleavage rate: 0.0177 ± 0.0048

## UCCUGGAUGAGCUUGCAAAGUAUUUUGUUA
[1]
  pre-steady-state target cleavage rate: 0.267 ± 0.029
[2]
  pre-steady-state target cleavage rate: 0.0136 ± 0.0037

## UCGACCUACAGCUUGCAUAGUAUUUUGUUA
[1]
  pre-steady-state target cleavage rate: 0.921 ± 0.043
[2]
  pre-steady-state target cleavage rate: 0.0471 ± 0.0091

## UCGACCUACAGCUUGAAUAGUAUUUAGUUA
[1]
  pre-steady-state target cleavage rate: 1.48 ± 0.05
[2]
  pre-steady-state target cleavage rate: 0.0397 ± 0.0067

## AGGACCUACAGCUUGCGUAGUAUUUAGUUA
[1]
  pre-steady-state target cleavage rate: 1.24 ± 0.077
[2]
  pre-steady-state target cleavage rate: 0.075 ± 0.013

## UCCACCUACUGCUUGGAUAGUAUUUAGUUA
[1]
  pre-steady-state target cleavage rate: 1.14 ± 0.049
[2]
  pre-steady-state target cleavage rate: 0.0503 ± 0.0082

## AGGACCUACAGCUAGCAUAGUAUUUAGUAA
[1]
  pre-steady-state target cleavage rate: 0.836 ± 0.073
[2]
  pre-steady-state target cleavage rate: 0.0193 ± 0.0066

## UCCUGGUUCAGCAUGCAUAGUAUUUAGUUA
[1]
  pre-steady-state target cleavage rate: 0.93 ± 0.036
[2]
  pre-steady-state target cleavage rate: 0.0172 ± 0.0043

## UGGACCUACAGCUUGCAGUAGUAUUUAGUUA
[1]
  pre-steady-state target cleavage rate: 0.00477 ± 0.0038

## UCCAACUACAGCUUGCAUAGUAUUUAGUUA
[1]
  pre-steady-state target cleavage rate: 0.646 ± 0.038
[2]
  pre-steady-state target cleavage rate: 0.0478 ± 0.0076

## AGGACCUGCAGCUUGCAUAGUAUUUAGUUA
[1]
  pre-steady-state target cleavage rate: 1.38 ± 0.088
[2]
  pre-steady-state target cleavage rate: 0.0689 ± 0.014

## AGGACCUACACCUUGCAUAGUAUUUAGUUA
[1]
  pre-steady-state target cleavage rate: 1.17 ± 0.037
[2]
  pre-steady-state target cleavage rate: 0.0855 ± 0.015

## UCCUCCUACAGCUUGCAUAGUAAUUAGUAA
[1]
  pre-steady-state target cleavage rate: 0.347 ± 0.039
[2]
  pre-steady-state target cleavage rate: 0.0074 ± 0.0022

## UCCUGGAUGUGCUUGCAUAGUAUUCUAGUUA
[1]
  pre-steady-state target cleavage rate: 0.211 ± 0.037
[2]
  pre-steady-state target cleavage rate: 0.0155 ± 0.0049

## UCCUCCUACAGCUUGAUAGUAUUUAGUUA
[1]
  pre-steady-state target cleavage rate: 0.824 ± 0.05
[2]
  pre-steady-state target cleavage rate: 0.00583 ± 0.0021

## UGGACCUACAGCUUGCAUACUUUUUAGUUA
[1]
  pre-steady-state target cleavage rate: 0.0337 ± 0.0046
[2]
  pre-steady-state target cleavage rate: 0.00745 ± 0.0014

## UCGGACCUACAGCUUGCAUAGUAUUUAGUUA
[1]
  pre-steady-state target cleavage rate: 1.37 ± 0.097
[2]
  pre-steady-state target cleavage rate: 0.0616 ± 0.01

## AGGAGCUACAGCAUGCAUAGUAUUUAGUUA
[1]
  pre-steady-state target cleavage rate: 1.37 ± 0.058
[2]
  pre-steady-state target cleavage rate: 0.0574 ± 0.01

## UCCUGCAACAGCUUGCAUUGUAUUUAGUUA
[1]
  pre-steady-state target cleavage rate: 0.964 ± 0.068
[2]
  pre-steady-state target cleavage rate: 0.0397 ± 0.01

## UGGACCUACAGCUUUCAUAGUAUUUAGUUA
[1]
  pre-steady-state target cleavage rate: 0.593 ± 0.032
[2]
  pre-steady-state target cleavage rate: 0.0286 ± 0.0052

## UCCUGGAACAGCUUGCAUAGUUAUUAGUUA
[1]
  pre-steady-state target cleavage rate: 0.113 ± 0.015
[2]
  pre-steady-state target cleavage rate: 0.015 ± 0.0044

## UCCAGGAACAGCUUGCAUAGUAUUUACAAA
[1]
  pre-steady-state target cleavage rate: 0.328 ± 0.041
[2]
  pre-steady-state target cleavage rate: 0.00665 ± 0.0019

## UCCUGCUACAGCUUGCAUUAGUAUUUAGUUA
[1]
  pre-steady-state target cleavage rate: 0.0188 ± 0.0083

## UCCUCCUACAGCUUGCAUUGUAUUUACUUA
[1]
  pre-steady-state target cleavage rate: 0.388 ± 0.031
[2]
  pre-steady-state target cleavage rate: 0.0162 ± 0.0032

## UCCUGGAUGAGCUACCAUAGUAUUUAGUUA
[1]
  pre-steady-state target cleavage rate: 0.0107 ± 0.0041

## UCCUGGAUGUGCAUUGCAUAGUAUUUAGUUA
[1]
  pre-steady-state target cleavage rate: 0.223 ± 0.023
[2]
  pre-steady-state target cleavage rate: 0.0111 ± 0.0032

## UGGACCACAGCUUGCAUAGUAUUUAGUUA
[1]
  pre-steady-state target cleavage rate: 1.47 ± 0.083
[2]
  pre-steady-state target cleavage rate: 0.0744 ± 0.015

## UCCUGGAUGUGCUUGCAUGGUAUUUAGUUA
[1]
  pre-steady-state target cleavage rate: 0.209 ± 0.02
[2]
  pre-steady-state target cleavage rate: 0.0348 ± 0.0072

## ACGGACCUACAGCUUGCAUAGUAUUUAGUUA
[1]
  pre-steady-state target cleavage rate: 1.24 ± 0.072
[2]
  pre-steady-state target cleavage rate: 0.0796 ± 0.016

## UCGAGGUACAGCUUGCAUAGUAUUUAGUUA
[1]
  pre-steady-state target cleavage rate: 1.04 ± 0.066
[2]
  pre-steady-state target cleavage rate: 0.0604 ± 0.0095

## UCCUGGUACAGCUUGGAUAGUAUUUAGUAA
[1]
  pre-steady-state target cleavage rate: 0.421 ± 0.095
[2]
  pre-steady-state target cleavage rate: 0.0149 ± 0.0041

## UCCUGGUUGUGCUUGCAUAGUAUUUAGUUA
[1]
  pre-steady-state target cleavage rate: 0.584 ± 0.032
[2]
  pre-steady-state target cleavage rate: 0.0455 ± 0.0097

## UCCUGGAUGAGGUUGCAUAGUAUUUAGUUA
[1]
  pre-steady-state target cleavage rate: 0.274 ± 0.022
[2]
  pre-steady-state target cleavage rate: 0.00581 ± 0.0018
